# Measured values: the supplement of paper PMC11219838
# A number with no mark means an inactive call.
# System: Caenorhabditis elegans L1 (N2)
# Test: survival and reproduction score of C. elegans L1 (0: 0-10 living worms, 1: 11-20, 2: 21-50, 3: >50, 4: overgrown) (score 0-4); higher = more worms, less nematicidal, active = 1 or less; extreme values may be limits of the assay
# Settings: 60 µM; 6 days; temperature: 20 °C
# How it was run: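 After compound was pinned to 60 µM final (0.6% v/v DMSO) into wells with roughly 20 synchronized C. elegans N2 L1s and E. coli HB101 in liquid NGM, the sealed 96-well plates were shaken at 200 rpm for 6 days at 20 °C. Under a dissection microscope, survival and reproduction were graded ordinally by living worms per well. A grade of 0 stood for 0–10 worms and 4 for overgrown, starved wells; two biological replicates were averaged.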
row,SMILES,survival and reproduction score
1,Clc1ccc(OCc2ccccc2)c(-c2nc(-c3cccnc3)no2)c1,4
2,CCOc1ccccc1-c1nnc(SCC(=O)NC(C)CC)o1 (centres undefined),4
3,O=C(CSc1nnc(-c2cccc(Cl)c2)o1)N1CCCCC1,4
4,Cc1cc(OCc2nc(-c3ccncc3)no2)cc(C)c1Br,4
5,NC(=O)COc1ccccc1-c1nc(-c2ccccc2Cl)no1,4
6,Brc1ccc(-c2noc(-c3ccc4c(c3)OCO4)n2)cc1,4
7,Brc1ccc(-c2noc(-c3ccco3)n2)cc1,0 (active)
8,O=C(CSc1nnc(-c2ccco2)o1)Nc1ccc(Br)cc1,4
9,CCOc1ccccc1-c1nnc(SCC(=O)Nc2nc(C)cs2)o1,4
10,COc1ccccc1-c1nc(-c2cccc(Br)c2)no1,4
11,O=C(CSc1nnc(-c2ccccc2)o1)Nc1ccccc1F,4
12,Cc1cc(OCc2nc(-c3cccnc3)no2)ccc1Cl,4
13,CCC(=O)Nc1ccccc1-c1nc(-c2ccccn2)no1,4
14,c1cncc(-c2noc(-c3cccc4ccccc34)n2)c1,4
15,COc1ccccc1-c1noc(-c2ccccc2)n1,4
16,Cc1cc(Cl)ccc1NC(=O)CSc1nnc(-c2ccncc2)o1,4
17,Cc1ccc(-c2nc(-c3cccnc3)no2)c(C)c1,0 (active)
18,O=C(CSc1nnc(-c2ccc(Br)cc2)o1)NC1CCCCC1,4
19,Cc1ccc(-c2noc(COc3ccc(Cl)c(C)c3)n2)cc1,4
